Hits are enriched below; roughly 11% of the tested compounds scored in any of these assays.
HCV inh = blocks hepatitis C virus; Huh7.5.1 HCVcc-Cre infection, luciferase reporter, 44 h; hit rate 3.4% among 340,000; Potency, µM (highest dose often 41.8 µM), without a hit: at the highest dose activity change, negative = inhibition, usual class: inhibitors
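1,000 cells/well; 4 h culture; + compound; + HCVcc-Cre (~0.5 moi); 44 h; luciferase substrate, RT 15 min; read 15 sec.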
AmpC inh detg = blocks E. coli AmpC beta-lactamase in detergent assay. hit rate 0.041% among 370,000. P00811. Potency, µM (top dose mostly 114 µM), for the others: at the highest dose activity change, negative = inhibition, hits mostly inhibitors. AmpC hydrolysis of nitrocefin, absorbance 480 nm, 0.01% Triton;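 note: 0% = no-compound wells and -100% = no-enzyme wells; nearly all actives have a fitted effect of over 25% in size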
Target sequence (P00811 whole entry, looked up): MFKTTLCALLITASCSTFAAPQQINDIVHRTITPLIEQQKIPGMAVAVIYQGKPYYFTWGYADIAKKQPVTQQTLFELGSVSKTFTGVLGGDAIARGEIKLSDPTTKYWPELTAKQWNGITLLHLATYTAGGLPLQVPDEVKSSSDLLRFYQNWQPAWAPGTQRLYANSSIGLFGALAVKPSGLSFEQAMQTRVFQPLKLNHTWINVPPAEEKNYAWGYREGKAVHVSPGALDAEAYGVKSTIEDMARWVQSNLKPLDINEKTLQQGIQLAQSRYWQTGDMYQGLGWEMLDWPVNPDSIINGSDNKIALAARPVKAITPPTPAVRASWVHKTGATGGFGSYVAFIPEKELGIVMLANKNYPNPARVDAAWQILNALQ
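20 mM phosphate pH 7.0 + 0.01% (detergent screen) or 0.0001% Triton X-100; 5.3 nM AmpC reagent; cpd preinc 15 min RT; nitrocefin (800 uM stock) to start; A480 q20 s × 4 min; Activity was normalised to no-enzyme and no-compound control wells.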
AMA1-RON2 inh = inhibitors of Plasmodium falciparum AMA1-RON2 interaction. AID 720542. Potency, µM (series often up to 58.2 µM), for inactives: at the top dose activity change, negative = inhibition, actives largely listed as inhibitors. hit rate 0.2% among 360,000. AlphaScreen AMA1-biotinylated RON2 peptide binding;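 note: 0% = vehicle wells and -100% = peptide control; nearly all actives have a fitted effect of over 45% in size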
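AMA1 (3D7) with his tag at 25 nM final met compounds first, then biotinylated RON2 peptide at 25 nM; detection used donor plus acceptor beads, 10 µg/mL apiece, read by AlphaScreen after 30 min at room temperature.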
Pf growth 48h = inhibits P. falciparum growth in the first generation, 48 h; Potency, µM (highest dose often 28.7 µM), without a hit: at the top dose activity change, negative = inhibition, hits mostly inhibitors; P. falciparum luciferase growth in erythrocytes, 48 h; hit rate 5.9% among 310,000
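Firefly luciferase activity from engineered P. falciparum reports growth; inhibitors lower the luminescent signal. Cultures contained 2% hematocrit erythrocytes at 0.1% final parasitemia.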
AmpC inh no detg = blocks E. coli AmpC beta-lactamase in detergent-free assay | hit rate 0.52% among 330,000 | AmpC nitrocefin hydrolysis, absorbance 480 nm, 0.0001% Triton | Potency, µM (highest dose often 57.1 µM), without a hit: top-dose activity change, negative = inhibition, most hits filed as inhibitors | AID 485341;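 note: plate controls were no compound for no effect and no enzyme for full effect; nearly all actives have a fitted effect of over 20% in size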
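AmpC (5.3 nM in the dispensed reagent) in 20 mM phosphate pH 7.0 with 0.01% (detergent screen) or 0.0001% Triton X-100 was preincubated with compounds for 15 min at room temperature. Nitrocefin was then added from an 800 uM solution, and hydrolysis was followed at 480 nm.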
Pf growth 96h = P. falciparum growth inhibition at 96 hours; P. falciparum luciferase reporter growth, 96 h; Potency, µM (series often up to 28.7 µM), without a hit: top-dose activity change, negative = inhibition, most hits filed as inhibitors; hit rate 6.9% among 320,000; AID 504834
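Parasite growth measured via integrated firefly luciferase reporter in P. falciparum. Infected erythrocytes at 2% hematocrit, 0.05% parasitemia final were treated 96 hours at 37 C under 5% CO2, and luminescence was read.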
The depositor's hits bear a star; u = inconclusive; x = not tested or not shown; [ ] = another dose, or the depositor's remark. Calls come from the whole dose curve; as a rule, active = well fitted curve in the direction sought with a large enough effect; inconclusive = small, poorly fitted or top-dose-only effect, or another doubt; inactive = no such curve, though single readings can be large; an effect the other way counts as inactive or inconclusive. Unless noted, % is set by controls: 0 for no effect and ±100 for the full control effect; potency is the fitted concentration of half-maximal effect.

SMILES | HCV inh | AmpC inh detg | AMA1-RON2 inh | Pf growth 48h | AmpC inh no detg | Pf growth 96h
COCc1cc(CN2CCN(C)CC2)c(O)c2ncccc12 | u | -3% | -95% | x | 74% | 8.3µM*
COc1cc(C)c(Cl)cc1S(=O)(=O)NCCc1c(C)[nH]c2ccccc12 | x | 3% | x | x | x | x
CCn1cc2nc(SCc3cccc(OC)c3)n(Cc3ccc(Cl)cc3)c(=O)c2n1 | x | -1% | x | x | x | x
CCOC(=O)C1=C(C)NC(C)=C(C(=O)OCC)C1c1ccc(O)cc1 | -5% | 6% | 22% | -19% | -17% | x
CS(=O)(=O)CCC(C(=O)Nc1cccc(C(F)(F)F)c1)N1Cc2ccccc2C1=O (centres undefined) | x | 2% | x | x | x | x
CCOC(=O)N1CCN(C(=O)c2ccc3nc(N4CCC(C)CC4)sc3c2)CC1 | -20% | -6% | -4% | u | 119% | 163%
COC1C(OC(=O)c2ccc(C)[nH]2)C(O)C(Oc2ccc3c(O)c(NC(=O)c4ccc(O)c(CC=C(C)C)c4)c(=O)oc3c2Cl)OC1(C)C (centres undefined) | 1.6µM* | -11% | -19% | 5.9µM* | -30% | u
O=[N+]([O-])c1ccc(C(c2sc3nc(-c4ccco4)nn3c2O)N2CCC3(CC2)OCCO3)cc1 (centres undefined) | x | 0% | x | x | x | x
CC(=O)N(CC(=O)Nc1nn(-c2ccccc2)nc1C(N)=O)Cc1ccccc1 | -16% | 0% | 18% | 1µM* | -9% | x
O=C(NCc1ccccc1)c1nccnc1CO | 27% | 1% | -3% | -21%[0.00184 µM] | -3% | 10µM*
COc1ccc(OCCN2CCN(C(=O)c3ccc(OC)cc3)CC2)cc1 | 10µM* | 4% | 0% | -4% | 40% | 19%
COc1ccccc1N1CCN(C(=O)C2CCC(Cn3c(=S)[nH]c4ccccc4c3=O)CC2)CC1 (centres undefined) | u | -15% | 79% | 10µM* | -6% | 70%
CC1CCC(NC(=O)c2ccc3c(c2)N(Cc2cccc(F)c2)C(=O)c2ccccc2S3)CC1 (centres undefined) | x | -9% | x | x | x | x
CCCn1c(=N)c(C(=O)NC2CCCCC2)cc2c(=O)n3cc(C)ccc3nc21 | x | -6% | x | x | x | x
CC1CC(C)CN(C(=O)c2cc(-c3ccncc3)nc3ccccc23)C1 (centres undefined) | -23% | -8% | -15% | 9.3µM* | 20% | u
Cc1nn(C)c(C(=O)NNC(=S)NC2CCCCC2)c1Br | 11% | -2% | 76% | 82% | -20% | 5.2µM*
O=S(=O)(NC1CCCCCC1)c1cccc2cccnc12 | 6% | 0% | -5% | -7% | -10% | 5.2µM*
CCc1ccccc1NC(=O)c1ccc2c(c1)N(Cc1cc(C)ccc1C)C(=O)c1ccccc1S2(=O)=O | x | -10% | x | x | x | x
O=C(Nc1ccc(N2CCCCC2)c(Cl)c1)c1ccc2c(c1)OCCO2 | 10µM* | 4% | -4% | 12% | -33% | x
CCOC(=O)c1ccc2c(c1)N(Cc1ccc(F)cc1Cl)C(=O)c1ccccc1S2(=O)=O | x | 1% | x | x | x | x
CN(CC(=O)Nc1cccc(Cl)c1)S(=O)(=O)c1ccc2[nH]c3c(c2c1)CCCC3 | x | 15% | x | x | x | x
O=C(Nc1ccccc1)c1nc[nH]c1C(=O)NCc1ccccc1 | -13% | -5% | 132% | 0% | -13% | u
CCOc1ccccc1CN1CCC(Oc2cccc(C(=O)NCCOC)c2)CC1 | -4% | -12% | 2% | u | 1% | 25%
COC(=O)[C@@]1(Cc2ccc(F)cc2)[C@H]2c3cc(C(=O)N4CCCC4)n(CCCNc4ncc(C(F)(F)F)cc4Cl)c3C[C@H]2CN1C(=O)c1ccccc1 | -10% | -10% | -23% | 2.1µM* | 157% | u
CCN(CC)CC(=O)Nc1sc(C)cc1C(=O)c1ccc(C)cc1 | u | -2% | 4% | u | -21% | -24%
SMILES | HCV inh | AmpC inh detg | AMA1-RON2 inh | Pf growth 48h | AmpC inh no detg | Pf growth 96h
Cc1ccc2cccc(NC(=O)c3cccc4c(Br)cccc34)c2n1 | x | 8% | x | x | x | x
COc1ccc(CN(C)C(=O)c2cccc(S(=O)(=O)N3CCCc4ccccc43)c2)c(OC)c1OC | 11µM* | x | 27% | x | x | x
CCSc1nc2c(c(=O)[nH]1)C(c1ccncc1)C(C(=O)OC(C)C)=C(C)N2 (centres undefined) | 7% | -11% | 4% | u | -11% | 10µM*
CCOc1cc(CN2CCN(C(=O)Cc3ccccc3)CC2)ccc1OC | -1% | -14% | u | 0% | 17% | u
Cc1cc(=O)oc(C)c1C(=O)NCCC(C)C | 15% | 7% | -1% | 25% | -8% | 4.1µM*
CS(=O)(=O)c1ccc([C@@H](O)[C@@H](CF)NC(=O)C(Cl)Cl)cc1 | u | 4% | -8% | 12µM* | -2% | 3.3µM*
CCOC(=O)N1CCC(C(=O)NNC(=O)c2ccc(Cl)cc2Cl)CC1 | 11% | -3% | 113% | 17% | 1% | 10µM*
CCCOc1ccc(C(C)=O)cc1CSc1nc(O)cc(=O)[nH]1 | 0% | 10% | -2% | x | -37% | 0.93µM*
CCCC(=O)Nc1ccc(-c2csc(N/N=C\c3ccncc3)n2)cc1 | u | -8% | 68% | 8.3µM* | 13% | u
CC(=O)c1cccc(Oc2cc(NN3CCCCC3)c([N+](=O)[O-])cc2[N+](=O)[O-])c1 | 8.9µM* | -14% | -27% | -9% | -21% | 12µM*
CC(C)Cn1c(N)c(C(=O)COC(=O)c2c(F)cccc2F)c(=O)n(C)c1=O | -30% | -12% | 9% | -18% | -20%[11.4 µM] | 10%
CCCC(=O)N1CCN(c2ccc(NC(=O)c3cc4ccccc4o3)cc2Cl)CC1 | 2.2µM* | u | 0% | 1.5µM* | 78% | 7%
COc1ccccc1C1C(C(=O)Nc2ccccc2)=C(C)Nc2nc(-c3ccccc3)nn21 (centres undefined) | x | 7% | x | x | x | x
O=C(CSc1nc2ccccc2nc1Cc1ccc(Cl)cc1)N1CCN(c2ccccc2F)CC1 | x | 20% | x | x | x | x
CCc1ccccc1Nc1cc(C(=O)NC2CCC(C)CC2)c2ccccc2n1 (centres undefined) | x | 3% | x | x | x | x
CN(C)c1ccc(-c2n[nH]c(=S)n2-c2ccccc2)cc1 | -5% | -7% | 41% | 2%[5.75 µM] | -24% | u
CC(NC(=O)/C(C#N)=C/c1cn(-c2ccccc2)nc1-c1ccc(F)cc1)c1ccccc1 (centres undefined) | -5% | 0% | -11%[11.6 µM] | u | -26% | u
CC1C[N+](=C2C=C(N3CCOCC3)CC(C)(C)C2)CC(C)O1 (centres undefined) | 7% | 4% | 3% | u | -25% | 12µM*
CCn1nc(C)c(/C=C2\CCCC3=C2OC(N)=C(C#N)C3c2c(C)nn(CC)c2C)c1C (centres undefined) | x | 2% | x | 10µM* | 86% | 33%
